In PubChem BioAssay (NCI) one finds growth data, which are given here for 13 compounds.

The structures appear in SMILES notation. About 83,000 compounds went through this panel and 20% of them were active in at least one assay; those are over-represented in the sample as a whole.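 Treatment: one concentration, 48 hours, 96-well format. Scoring: percent growth, with anything below 10 considered active.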 Values without a mark were called inactive. The source made the active and inactive calls.

Test systems include DU-145 prostate; K-562 leukemia; MALME-3M melanoma; MDA-MB-231 breast; RXF 393 renal; SF-268 CNS; SF-295 CNS; SF-539 CNS; UACC-257 melanoma; M14 melanoma.
What all share (test): NCI-60 one-dose screen, 48 h (100 = growth as untreated, 0 = no growth, -100 = all killed)
Holding throughout (conditions): 10 µM unless noted

In the case of `COC(=O)/C=C1\S/C(=N\NC(=O)c2cc3ccc2/C=C\c2ccc(cc2)/C=C\3)N(Cc2ccccc2)C1=O`, the growth in the assay with DU-145 prostate was 83.2%; in the assay on K-562 leukemia it was 18.9%; in the assay on MALME-3M melanoma it was 88.4%; in the assay on MDA-MB-231 breast it was 56.8%; with RXF 393 renal, 15.6%; in the assay with SF-268 CNS, 85%. Also, the growth in the assay with SF-295 CNS was 89.4%; in the assay on SF-539 CNS it was 43.3%; with UACC-257 melanoma, 81%; in the assay with M14 melanoma, 63.4%.

Turning to `CCN1C(=O)/C(=C/C(=O)OC)S/C1=N\NC(=O)c1cc2ccc1/C=C\c1ccc(cc1)/C=C\2`, the growth with DU-145 prostate is 108%; in the assay on K-562 leukemia it was 54.2%; in the assay with MALME-3M melanoma, 91.9%; with MDA-MB-231 breast, 96.1%; in the assay on RXF 393 renal, 101%; in the assay on SF-268 CNS it was 97.8%. Besides, the growth is 96.9% in the assay with SF-295 CNS, 90.2% in the assay on SF-539 CNS, 92.7% with UACC-257 melanoma and 87.1% in the assay with M14 melanoma.

In the case of `CCc1ccc(CNc2ccc(N3CCOCC3)c(C(=O)O)c2)cc1`, the growth was 105% in the assay on DU-145 prostate; 111% in the assay on K-562 leukemia; 101% with MALME-3M melanoma; 114% with MDA-MB-231 breast; 121% in the assay with RXF 393 renal; 95.6% with SF-268 CNS. The growth in the assay on SF-295 CNS is 103%; with SF-539 CNS it was 100%; in the assay with UACC-257 melanoma, 106%; in the assay on M14 melanoma it was 99.7%.

Take `CN1CCN(C(=O)[C@]23CCC(C)(C)C[C@H]2C2=CC[C@@H]4[C@@]5(C)C/C(=C/c6cccnc6)C(=O)C(C)(C)[C@@H]5CC[C@@]4(C)[C@]2(C)CC3)CC1`: the growth in the assay on DU-145 prostate was 71.6%; in the assay on K-562 leukemia it was 10.9%; in the assay on MALME-3M melanoma, 63.4%; with MDA-MB-231 breast, 59.8%; with RXF 393 renal, 64.9%; in the assay with SF-268 CNS, 68.3%. The growth with SF-295 CNS is 74%; in the assay on SF-539 CNS it was 80%; in the assay on UACC-257 melanoma, 43.7%; in the assay on M14 melanoma it was 57.5%.

On to `O=C1OC(Cc2ccccc2)C1c1ccccc1` (stereo not given), for which the growth with DU-145 prostate was 110%; in the assay with K-562 leukemia, 108%; with MALME-3M melanoma, 106%; with MDA-MB-231 breast, 102%; in the assay on RXF 393 renal, 120%; with SF-268 CNS, 97.9%. The growth in the assay on SF-295 CNS is 98.2%; in the assay with SF-539 CNS, 102%; in the assay with UACC-257 melanoma, 93.9%; in the assay on M14 melanoma, 104%.

For `CCCCCCNC(=O)Oc1ccc(/C(=C(\C)c2ccccc2)c2ccc(OCCCN(C)C)cc2)cc1`, the growth in the assay with DU-145 prostate is 99.6%; with K-562 leukemia, 3.9% (active); with MALME-3M melanoma it was 54%; with MDA-MB-231 breast, 82.7%; with RXF 393 renal, 75.4%; in the assay with SF-268 CNS, 79.4%. Moreover, the growth in the assay with SF-295 CNS was 93.7%; in the assay on SF-539 CNS, 79.4%; in the assay on UACC-257 melanoma it was 86.2%; in the assay on M14 melanoma, 40.1%.

Consider `CC(=O)O[C@H]1Cc2c([nH]c3ccccc23)[C@@H](c2ccc(Cl)cc2)N1C(=O)CCNC(C)(C)C`, for which the growth was 65.2% in the assay on DU-145 prostate; 8.71% (active) with K-562 leukemia; -37.8% (active) in the assay with MALME-3M melanoma; -26% (active) with MDA-MB-231 breast; 39.6% in the assay on RXF 393 renal; 61.3% with SF-268 CNS. For the same compound, the growth was 68.3% in the assay with SF-295 CNS, 40.1% with SF-539 CNS, 65.1% with UACC-257 melanoma and -0.737% (active) in the assay on M14 melanoma.

`C=CC(=O)N[C@@H](/C=C/C(=O)OCC)Cc1ccc(-c2cc(Cl)cc(Cl)c2)cc1`: the growth in the assay with DU-145 prostate is 16.9%; in the assay on K-562 leukemia, 8.57% (active); in the assay with MALME-3M melanoma, 4.14% (active); in the assay with MDA-MB-231 breast, 9.36% (active); in the assay on RXF 393 renal, -10.1% (active); in the assay with SF-268 CNS, 32.1%. Also, the growth in the assay on SF-295 CNS was 21.8%; in the assay on SF-539 CNS it was 56.8%; in the assay on UACC-257 melanoma, -2.68% (active); with M14 melanoma, 24.7%.

As to `CN(C)c1ccc(Nc2c3ccccc3nc3cc(NC(=O)CCN4CCCC4)ccc23)cc1`, the growth with DU-145 prostate was -38.5% (active); with K-562 leukemia, -4.43% (active); in the assay on MALME-3M melanoma it was -90.9% (active); with MDA-MB-231 breast, -38.1% (active); with RXF 393 renal, -6.44% (active); in the assay on SF-268 CNS, -6.93% (active). Also, the growth in the assay with SF-295 CNS was 6.34% (active); in the assay with SF-539 CNS, -69% (active); in the assay on UACC-257 melanoma, -52% (active); with M14 melanoma, -84.9% (active).

With `CC(=O)c1cc2c(N)c(C(=O)Nc3cccc4ccncc34)sc2nc1C`, the growth in the assay on DU-145 prostate is 109%; with K-562 leukemia, 82.2%; in the assay with MALME-3M melanoma, 101%; in the assay with MDA-MB-231 breast it was 93%; with RXF 393 renal it was 104%; with SF-268 CNS, 98.5%. Also, the growth in the assay on SF-295 CNS is 85%; with SF-539 CNS, 94.1%; with UACC-257 melanoma, 96.2%; with M14 melanoma it was 75.8%.

Regarding `COc1ccc(/C=C(\C#N)n2nc3cccc(F)c3n2)cc1`, the growth was 103% with DU-145 prostate; 82.8% in the assay with K-562 leukemia; 100% with MALME-3M melanoma; 112% with MDA-MB-231 breast; 104% with RXF 393 renal; 104% in the assay on SF-268 CNS. Further, the growth in the assay with SF-295 CNS is 99.9%; with SF-539 CNS, 101%; in the assay with UACC-257 melanoma it was 95.5%; in the assay on M14 melanoma, 105%.

For `CCCCCN1C=C/C(=C\C(=O)N2CCCc3ccccc32)c2ccccc21`, the growth in the assay with DU-145 prostate was 94.1%; in the assay on K-562 leukemia, 54.1%; in the assay with MALME-3M melanoma it was 86%; in the assay with MDA-MB-231 breast, 97%; with RXF 393 renal it was 99.5%; in the assay with SF-268 CNS, 87.2%. Moreover, the growth in the assay with SF-295 CNS was 85.7%; with SF-539 CNS it was 97.2%; with UACC-257 melanoma, 89.8%; in the assay on M14 melanoma, 100%.

As for `COc1cc2nc(-c3ccc(Cl)cc3)cc(OCCCN3CCCC3)c2cc1OC`, the growth was 41.7% in the assay on DU-145 prostate; 21.1% with K-562 leukemia; 50% with MALME-3M melanoma; 21.5% with MDA-MB-231 breast; 42.8% in the assay with RXF 393 renal; 54.5% in the assay with SF-268 CNS. Besides, the growth in the assay on SF-295 CNS was -17% (active); in the assay with SF-539 CNS it was 42.6%; with UACC-257 melanoma, 31.7%; in the assay with M14 melanoma it was -29.7% (active).
